# The list is not random: actives were taken first. Their share in the collection is about 5.7%.
# KB-V1 MDR tox: kills drug-selected multidrug resistant KB-V1 cells | AID 1347076 | Potency, µM (titrated, usually from 46.1 µM), most hits filed as cytotoxic | 400,000 tested, 3.4% active | KB-V1 MDR cells viability, CellTiter-Glo, 72 h; further: nearly all actives have a fitted effect of over 60% in size
#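 Potencies derive from concentration-effect curves fitted to normalized luminescence (CellTiter-Glo) of KB-V1 cells treated for 72 h at 37 degrees C in phenol-red-free DMEM containing 10% FBS.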
# HT1080 IDH1KD tx: HT-1080 IDH1 knockdown cell toxicity (counter line); Potency, µM (doses to about 46.1 µM), for inactives: at the top dose activity, negative = toxicity, hits mostly cytotoxic; HT-1080 IDH1 knockdown viability, ATP luminescence, 48 h; 360,000 tested, 2% active;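 further: 0% = DMSO wells and -100% = cell-free medium wells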
#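 HT-1080-IDH1KD cells (IDH1 knocked down), 750/well in RPMI with 5% FBS, treated with compound 48 h at 37 degrees C. Viability by CellTiter-Glo luminescence, normalised to DMSO and no-cell wells; concentration-response curves classed.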
# HT1080-NT tox: kills 2HG-producing HT-1080-NT fibrosarcoma cells; HT-1080-NT fibrosarcoma viability, CellTiter-Glo ATP luminescence, 48 h; Potency, µM (titrated, usually from 46.1 µM), inactives show at the top dose activity, negative = less viability, hits mostly cytotoxic; 360,000 tested, 1.6% active; AID 686970;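 further: NT is the 2HG producing partner of a matched IDH1 knockdown line; 0% = DMSO-treated cells and -100% = media-only wells without cells; nearly all actives have a fitted effect of over 55% in size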
#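 Luminescent CellTiter-Glo readout after 48 hours of compound exposure at 37 degrees C defined viability of HT-1080-NT cells. Activity was normalized to DMSO wells and cell-free media wells; concentration-response curves were fitted and assigned curve classes.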
# KB-3-1 cytotox: KB-3-1 parental cell cytotoxicity; KB-3-1 viability, CellTiter-Glo ATP luminescence, 72 h; Potency, µM (doses to about 46.1 µM), most hits filed as cytotoxic; 400,000 tested, 1.4% active; further: nearly all actives have a fitted effect of over 60% in size
#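 Parental KB-3-1 adenocarcinoma cells in phenol-red-free DMEM with 10% FBS were pin-treated with compounds at several concentrations, incubated 72 h at 37 °C, and viability read by CellTiter-Glo luminescence; concentration-effect curves were fitted after normalization.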
# The depositor's hits bear a star; i = inactive; ? = inconclusive; · = no result shown; ! = repeats disagree; [ ] = remark or other dose. The call rests on the fitted dose curve; in most records, active means well fitted curve in the direction sought with a large enough effect; inconclusive means small, poorly fitted or top-dose-only effect, or another doubt; inactive means no such curve, though single readings can be large; an effect the other way counts as inactive or inconclusive. Unless noted, on the % scale 0 is the no-effect control and ±100 the full control effect; potency means the concentration at half of the fitted maximal effect.
SMILES,KB-V1 MDR tox,HT1080 IDH1KD tx,HT1080-NT tox,KB-3-1 cytotox
CCOc1ccc(/C=C2\C(=O)c3ccccc3OC2c2ccccc2)cc1 (configuration not stated),16µM*,-26%,11%,?
Cc1sc2nc3n(c(=O)c2c1C)CCCCC3,i,5%,2%,i
C=CCn1c(SCC(=O)Nc2ccc3c(c2)OCO3)nnc1-c1ccccc1OC,i,-26%,-20%,i
COc1ccccc1CNc1cc(-c2ccccc2)ccc1OC,?,1%,11%,i
O=C1C(CN2CCCC2)CCCC1CN1CCCC1 (configuration not stated),i,?,7%,i
CCCCOC(=O)c1ccc(Nc2nc3ccc(C)cc3n3cnnc23)cc1,i,·,·,i
COc1ccc(C(=O)c2cn(Cc3ccc(F)cc3)c3ccc(C)cc3c2=O)cc1,i,·,·,i
Cc1cccc(Nc2nc(N)nc(CCl)n2)c1C,?,1.8µM*,1.6µM*,?
CCSc1nnc(NC(=O)C2CCN(C(=O)c3ccc(F)cc3)CC2)s1,21µM*,-1%,4%,i
CCN(C(=O)CSc1nc(-c2ccc(C(C)C)cc2)no1)c1ccccc1,i,·,·,i
CCOC(=O)c1c(Nc2cccc(C(=O)OC)c2)nnc(-c2ccccc2)c1-c1ccccc1,13µM*,·,·,i
COc1ccc(Cl)cc1NC(=O)CN1C(=O)NC(Cc2c[nH]c3ccccc23)C1=O (configuration not stated),21µM*,-5%,-4%,?
COc1c(Cl)cc(Cl)cc1C(=O)Nc1cccc(-c2nc3ccccc3o2)c1C,i,·,·,i
Cc1cccc2sc(N(CCN(C)C)C(=O)/C=C/c3cccs3)nc12,18µM*,?,?,?
N#C/C(=N\Nc1ccc(S(=O)(=O)N2CCc3ccccc32)cc1)C(N)=S,i,9.2µM*,10µM*,?
CCOC(=O)C1=C(CC)Nc2ccccc2N/C1=N\S(=O)(=O)c1cc(Br)ccc1Br,i,?,?,?
COc1cccc(OCc2nc3ncc(Br)cc3[nH]2)c1,1µM*,?,2.2µM*,5.8µM*
CC(C)N(C(=O)CSc1nnc(Cn2nnc3ccccc32)n1C)C(C)C,i,6%,11%,i
CC(C)(C)n1nnnc1C(c1cccnc1)N(Cc1ccccc1)Cc1cccs1 (configuration not stated),21µM*,?,?,?
CCN(CC)c1ccc(/C=N/NC(=S)NC)c(O)c1,i,-17%,-18%,9.2µM*
O=C(CSc1nc2ccccc2c(=O)[nH]1)Nc1ccc(C(=O)O)cc1,i,7%,14%,i
COc1ccccc1N(C)S(=O)(=O)c1ccc(C)c(C(=O)NC(C)c2ccccn2)c1 (configuration not stated),9.2µM*,-1%,-5%,i
O=C(NCCCN1CCOCC1)c1ccc2c(c1)N(Cc1ccccc1)C(=O)c1ccccc1S2,i,-2%,-1%,i
CCOC(=O)CNC(=O)c1ccccc1,i,1%,-6%,i
CCC(C)[C@@H](NC(=O)OC(C)(C)C)c1nnc(S(=O)(=O)Cc2cccc(C)c2)o1 (some centres not stated),i,-21%[9.24 µM],18µM*,i
SMILES,KB-V1 MDR tox,HT1080 IDH1KD tx,HT1080-NT tox,KB-3-1 cytotox
Cc1ccccc1C(C(=O)NCc1ccco1)N(CC1CCCO1)C(=O)Cn1nnc2ccccc21 (configuration not stated),?,13%,-3%,i
COc1ccc2[nH]c(=O)c(CN(Cc3ccco3)Cc3nnnn3Cc3ccccc3)cc2c1,7.3µM*,-4%,-2%,i
O=C1NC[C@H](CCCCN2CCN(CCC3CCCCC3)C(=O)C2=O)N(CCc2ccccc2)C1=O,i,?,19%,i
Cc1ccc(C(=O)Nc2c(C(=O)NCc3ccco3)cnn2-c2ccccc2)cc1,i,-8%[9.24 µM],-3%,i
COC(=O)c1ccc(NC(=O)CN2C(=O)CC(c3ccccc3)Sc3ccccc32)cc1 (configuration not stated),?,·,·,i
CCC(=O)N1CCN(c2ccc(NC(=O)c3ccco3)cc2Cl)CC1,?,12%,11%,i
Cc1ccc(N(C)S(=O)(=O)c2cc(-c3cnc(C4CC4)o3)ccc2C)cc1,i,-4%,3%,?
Cc1ccc(C(O)(c2ccccc2)c2ccccc2C(C)N(C)C)c(C)c1 (configuration not stated),18µM*,?,?,i
Cc1ccc(C(=O)C[n+]2ccc(Cc3ccccc3)cc2)cc1,i,-26%,-16%,4.6µM*
CC(C)(C)C1CCc2nc(NC(=O)c3cccc(Cl)c3)sc2C1 (configuration not stated),i,·,·,i
O=C(O)CC/C(=N\Nc1ccc(S(=O)(=O)N2CCCC2)cc1[N+](=O)[O-])c1cccs1,?,33µM*,?,i
CC(C)(C)NC(=O)NC(=O)Cn1ccsc1=N,?,15%,?,i
Clc1ccc(COn2c(-c3ccc(Cl)cc3)nc3ccccc32)cc1,18µM*,8%,-5%,i
CCc1ccccc1CC1CN(Cc2ccccc2)Cc2ccccc2N1c1ccc(OC)cc1 (configuration not stated),i,2%,5%,i
CN(C)c1ccc(/C=C/c2cccc3ccccc23)cc1,i,·,·,i
CN(Cc1ccc(OC(F)F)cc1)C(=O)c1ccc(S(=O)(=O)N(C)c2ccccc2)cc1,i,-5%,-11%,?
CCn1nc(C)c(CNC(=O)c2cc(COc3ccc(F)cc3Cl)on2)c1C,?,-2%,9.2µM*,?
CCOC(=O)C1(Cc2ccc(OC)cc2)CCN(C(=O)c2cc(C)nn2C)CC1,i,15µM*,?,?
Cc1cc2oc(=O)cc(C)c2cc1NC(=O)CCl,i,?,?,?
Cc1ccc(C)c(OCC(=O)NCCNC(=O)COc2cc(C)ccc2C)c1,18µM*,-12%,7%,i
CC1Cc2ccccc2N1C(=O)CSc1nnc(Cn2nnc3ccccc32)n1C (configuration not stated),18µM*,-13%,-1%,i
O=C(CCc1nc(-c2ccc(Cl)cc2)no1)NC1CCCC1,i,0%,6%,i
O=C(O)CCN1C(=O)C2C3C=CC(C3)C2C1=O (configuration not stated),i,3%,3%,i
Cc1ccc(NC(=S)NCC2CCN(C(C)c3ccccc3)C2)cc1 (configuration not stated),i,-3%,-28%,i
COC(=O)c1ccc(C(=O)NC2CCCc3c2cnn3-c2ccc(C)c(C)c2)cc1 (configuration not stated),5.2µM*,23µM*,15µM*,1.6µM*
COc1ccc(CNC(=O)C2Cc3c(-c4cccc(C(C)=O)c4)ccnc3O2)cc1OC (configuration not stated),i,?,-28%,?
Clc1ccc(-c2cnc3n2CCC3)cc1,i,?,35µM*,i
Cc1nn(-c2ccccc2)c(C)c1C(=O)OCC(=O)N1CCN(S(=O)(=O)c2ccccc2)CC1,?,-7%,17%,i
CC(=O)Nc1cc(-c2cccc(C(=O)NCCN(C)C)c2)cn2c(-c3ccc(C(C)=O)cc3)cnc12,i,?,18µM*,?

# Assay outcomes deposited in PubChem by National Center for Advancing Translational Sciences (NCATS).
